The values that follow come from PubChem BioAssay AID1851 (National Center for Advancing Translational Sciences (NCATS), 2009).

Broadly, the AC50 is the midpoint of the concentration-response curve, whichever way the signal moves.

Hit rate of the full screen: of about 16,000 compounds, about 4,000 (25%) were called active. Another 26% or so got no clear call; they are omitted. Only a sample is shown. Unmarked numbers belong to inactive results. Calls come from the whole dose curve; as a rule, active = well fitted curve in the direction sought with a large enough effect; inconclusive = small, poorly fitted or top-dose-only effect, or effect the other way; inactive = no such curve, though single readings can be large or run the other way.
% is set by controls: 0 for no effect and ±100 for the full control effect.

Chain of Cytochrome P450 2C9 (Homo sapiens) (P11712 whole entry, looked up): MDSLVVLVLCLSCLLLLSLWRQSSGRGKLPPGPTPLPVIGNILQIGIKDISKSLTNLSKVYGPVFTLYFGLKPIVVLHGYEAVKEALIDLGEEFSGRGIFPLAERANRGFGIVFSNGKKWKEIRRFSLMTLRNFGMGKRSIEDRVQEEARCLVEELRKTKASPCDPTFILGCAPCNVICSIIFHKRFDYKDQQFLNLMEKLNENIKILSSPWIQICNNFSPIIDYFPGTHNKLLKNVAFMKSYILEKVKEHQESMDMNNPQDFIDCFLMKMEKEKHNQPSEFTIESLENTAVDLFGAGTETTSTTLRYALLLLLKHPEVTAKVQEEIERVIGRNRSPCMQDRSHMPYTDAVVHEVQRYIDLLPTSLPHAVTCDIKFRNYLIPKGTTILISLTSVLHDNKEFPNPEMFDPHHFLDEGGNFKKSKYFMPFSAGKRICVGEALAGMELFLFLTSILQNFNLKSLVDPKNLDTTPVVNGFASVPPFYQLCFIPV

This assay has as its target Cytochrome P450 2C9 (Homo sapiens) (UniProt P11712). The assay is described as follows: Cytochrome panel assay with activity outcomes. Particulars: recombinant CYP, pro-luciferin dealkylation, luminescence, p450-cyp2c9; series mostly up to 57.1 µM.
In the case of `Cc1ccc(S(=O)(=O)c2cc(C#N)c(=O)[nH]c2N)cc1`, the AC50 is 11.2 µM (active).
For the molecule `Cn1c(=O)c(-c2cc(F)cc(F)c2)nc2cncnc21`, the AC50 entry is “inactive”.
Consider `O=C(c1cccc(F)c1)N1CCC2(CCCN(Cc3ccccc3)C2)CC1`, for which the AC50 result was “inactive”.
On the same count and under the same terms, the figure for `COc1ccc(-c2cc(C(F)(F)F)nc(NCc3cccnc3)n2)cc1` is 5.62 µM (active).
On to `O=C(c1cnccn1)N1CCC2(CC1)CN(Cc1nccs1)C2`, for which the AC50 result was “inactive”.
In the case of `OCCN(CO)CO`, the activity, negative = inhibition was -10.4% [at 11.4 µM].
Regarding `Cc1cc2cc(C=O)c(Cl)nc2cc1C`, the AC50 entry is “inactive”.
For the molecule `CCCC[C@H]1C[C@@H]1[C@@H]1N(P(=O)(c2ccccc2)c2ccccc2)[C@](CO)(c2ccccc2)CC12CC2`, the half-maximal activity concentration (AC50) was 15.8 µM (active).
On to `Cn1cccc1C(=O)N1CCC2(CC1)CN(Cc1cc(C(F)(F)F)cc(C(F)(F)F)c1)C2`, for which the AC50 was 15.8 µM (active).
As to `CN1CCN(c2ncc3nc(-c4cc(F)cc(F)c4)c(=O)n(C4CC4)c3n2)CC1`, the concentration at half-maximal activity (AC50) was 10 µM (active).
Take `CCCCNC(=O)C1CC(=O)N(CCC(C)C)C1` (stereo not given): the AC50 result was “inactive”.
In the case of `COc1ccc(-c2cc(C(=O)O)c3c(C)nn(-c4ccccn4)c3n2)cc1`, the AC50 result is “inactive”.
`CC(CCc1ccccc1)NS(=O)(=O)c1ccccc1` (stereo not given): the AC50 was 3.98 µM (active).
Take `NC(=O)N[C@H]1NC(=O)NC1=O`: the AC50 result is “inactive”.
As to `COC(=O)CSc1nnc(C)n1-c1cccc(OC)c1`, the AC50 entry is “inactive”.
Same read-out and setting: in the case of `O=C(Nc1ccc2oc(-c3ccccc3F)nc2c1)c1ccc2c(c1)OCCO2` it was 8.91 µM (active); in that of `Nc1ccc(S(=O)(=O)Nc2ccc(Cl)nn2)cc1`, “inactive”.
Same read-out and setting: the entry for `COc1ncc2nc(-c3cc(F)cc(F)c3)c(=O)n(-c3ccccc3)c2n1` is “inactive”; for `COc1ccccc1CN1CC[C@@]2(CCCN(C(=O)c3cccn3C)C2)C1` it is “inactive”.
Regarding `COCC(=O)N1CCC[C@@]2(CCN(C(c3ccccc3)c3ccccc3)C2)C1`, the AC50 entry is “inactive”.
For `COc1ccccc1-c1nc(NCCNC(C)=O)c2ccccc2n1`, the activity, negative = inhibition is 3.78% [at 2.29 µM].
Turning to `COc1ccccc1N1CCN(CCn2c(=O)[nH]c3c([nH]c4ccccc43)c2=O)CC1`, the AC50 entry was “inactive”.
For the molecule `C/C(=N/S(=O)(=O)c1ccc(Cl)c(Cl)c1)OCC(C)(C)C`, the activity, negative = inhibition is 6.28% [at 11.4 µM].
In the case of `CN1CC(c2ccccc2)C2(COc3ccccc3C2=O)C12C(=O)Nc1ccccc12` (stereo not given), the half-maximal activity concentration (AC50) was 3.98 µM (active).
Turning to `CC(C)OC(=O)c1nnn(-c2nonc2N)c1CSc1ccccn1`, the concentration at half-maximal activity (AC50) is 1.58 µM (active).
Take `O=C(O)c1cccnc1SCC(=O)N1CCCCCC1`: the AC50 entry was “inactive”.
Regarding `Cc1ccccc1OCC(=O)OC1CCN(C)CC1`, the AC50 result was “inactive”.
Consider `CCOC(=O)C1CCCN(C(=O)CSCc2ccccc2)C1` (stereo not given), for which the concentration at half-maximal activity (AC50) was 10 µM (active).
Regarding `C#CCn1c(=O)c2c(ncn2C)n(C)c1=O`, the AC50 entry is “inactive”.
As for `Cc1ccc(OCCCN2C(=O)C(=O)c3cccc(C)c32)cc1`, the half-maximal activity concentration (AC50) was 8.91 µM (active).
Regarding `CC(C)OC(=O)c1cc2c(OC[C@@H](O)CNC(C)(C)C)cccc2[nH]1`, the AC50 entry is “inactive”.
With `Nc1ccc(S(=O)(=O)NCCS(=O)(=O)O)cc1`, the activity, negative = inhibition was 9.74% [at 11.4 µM].
Turning to `COc1ccc(CCNC(=O)CC(NS(=O)(=O)c2ccc(NC(C)=O)cc2)C(C)C)cc1OC` (stereo not given), the AC50 is 2.51 µM (active).
With `Clc1cccc(Cl)c1CSc1nnc(/C=C/c2ccccc2)o1`, the AC50 entry is “inactive”.
Take `COc1ccc(CNC(=O)c2cnc(C)cn2)cc1`: the AC50 was 35.5 µM (active).
Consider `CCCOc1ccc(-c2nc(N)n[nH]2)cc1`, for which the AC50 result is “inactive”.
As to `COc1ccc(CNc2nc(-c3cccc(NS(C)(=O)=O)c3)nc3ccccc23)c(OC)c1`, the AC50 is 0.158 µM (active).
Still for that read-out and setting: in the case of `CCOC(=O)c1[nH]c(C)c(C(=O)OCC(=O)N2c3ccccc3CC2C)c1C` (stereo not given) it was 25.1 µM (active); in that of `COCCCNC(=O)C1C2C=CC3(CN(Cc4ccc(C)cc4)C(=O)C13)O2` (stereo not given), “inactive”; in that of `C=CC(C)(C)c1[nH]c2ccccc2c1C1=C(O)C(=O)C(c2c[nH]c3c(CC=C(C)C)cccc23)=C(O)C1=O`, 7.94 µM (active).
As for `O=C(O)[C@H]1CCCC[C@@H]1C(=O)Nc1nc2ccccc2[nH]1`, the activity, negative = inhibition is 2.98% [at 11.4 µM].
As for `O=C(CCc1nc(-c2ccccc2)c(-c2ccccc2)o1)OCc1ccc(Cl)cc1`, the AC50 was 22.4 µM (active).
Turning to `CCCC(=O)Nc1nnc(CCN2CCCCC2)s1`, the AC50 result was “inactive”.
Still for that read-out and setting: in the case of `Oc1cccc(-c2nc3c4c(ncn3n2)-c2ccccc2CC42CCCC2)c1` it was 7.08 µM (active).
`Cc1ccc(S(=O)(=O)NCCSc2nnnn2C)cc1`: the AC50 result was “inactive”.
Turning to `NC(=O)c1ccccc1-c1nc(-n2ccnc2)c2ccccc2n1`, the activity, negative = inhibition was 8.72% [at 2.29 µM].
The same measure, in the same setting: the figure for `Nc1nc(=O)c2[nH]cnc2n1O` is -5.05% [at 11.4 µM]; for `CC(=O)NCCNc1ncncc1-c1ccc(N(C)C)cc1` it is -1.01% [at 2.29 µM].
For the molecule `Fc1ccc2nc(Nc3nc4c(s3)CCCC4)sc2c1`, the AC50 was 14.1 µM (active).
Consider `C=CCOC(=O)/C(=C\c1cccc2ccccc12)NC(=O)c1ccccc1`, for which the half-maximal activity concentration (AC50) was 1.41 µM (active).
For the molecule `COc1cccc(-c2ccc3ncnc(N4CCN(C)CC4)c3c2)c1`, the activity, negative = inhibition is -5.64% [at 2.29 µM].
As for `Cc1ccc(/C=C2\Sc3ccccc3C2=O)s1`, the AC50 is 3.55 µM (active).
For the molecule `CN1CCc2[nH]nc(-c3n[nH]c4c3CN(C)CC4)c2C1`, the activity, negative = inhibition is 3.89% [at 11.4 µM].
As for `CC1=NNC(=S)NCCCN2CCN(CCCNC(=S)NN=C(C)C=NNC(=S)NCCCN3CCN(CCCNC(=S)NN=C1)CC3)CC2`, the activity, negative = inhibition was 5.77% [at 11.4 µM].
Same read-out and setting: in the case of `O=C1OCCC=C1[C@@H](O)CCc1ccccc1` it was 5.4% [at 11.4 µM]; in that of `CC(C)CN=C(N)N=C(N)N`, -6.17% [at 11.4 µM].
As for `O=[N+]([O-])c1ccc2ncccc2c1CCc1c([N+](=O)[O-])ccc2ncccc12`, the activity, negative = inhibition was 13% [at 11.4 µM].
As for `C[N+]1(C)CCc2cc3c(cc2[C@@H]1[C@@H]1C(=O)Oc2c1ccc1c2OCO1)OCO3`, the AC50 result was “inactive”.
Still for that read-out and setting: in the case of `CCOc1cc(/C=C2\C(=O)N(Cc3ccc(C)cc3)C(C)=C2C(=O)OC)ccc1O` it was 1.41 µM (active); in that of `COc1cccc(NC(=O)CSc2nc3c(c(-c4ccco4)c2C#N)CCCC3)c1`, “inactive”.
